According to PubChem BioAssay AID624483 (NMMLSC, 2012):
Screen size: about 360,000 compounds; about 11,000 (3.1%) were called active. Another 2% or so got no clear call; they are omitted. Cut-off read from the data, not from the text of the source: active = fluorescence intensity above about 16000; inconclusive = no clear call, values can overlap the other calls; inactive = below that. Shown is part of a subset that was picked to be rich in actives.

Experiment: counter-screen for toxin protease inhibitors: compound fluorescence, primary screen, artefact control for toxin protease inhibitor project, biochemical, multiplex microsphere, HTS (AID 624483)
Details: compound autofluorescence counterscreen, microsphere flow cytometry; hits give high values

Row | Structure (SMILES) | fluorescence intensity
1 | CCN(CC)CCCC(C)n1c2nc(=O)[nH]c(=O)c-2nc2cc(Cl)ccc21 (configuration not stated) | 3960 (inactive)
2 | COc1ccccc1Cc1c(-c2ccc(Cl)cc2)nc2ccc(Cl)cn12 | 8280 (inactive)
3 | CN(C)S(=O)(=O)c1ccc(C(=O)NCCN=C2NS(=O)(=O)c3ccccc32)cc1 | 3720 (inactive)
4 | NCCCNC(=S)NCCCN(Cc1ccc(Cl)cc1)c1ccc(Br)cn1 | 3820 (inactive)
5 | Cc1ccc(Nc2c(F)c(F)c(F)c(F)c2C(=O)O)c(C)c1 | 3820 (inactive)
6 | COc1cccc(-c2cnc(C(O)c3ccccc3OC)[nH]2)c1 (configuration not stated) | 4140 (inactive)
7 | CC(C)(C)N1C(=O)c2c(C(=O)OCc3ccccc3)[nH]c(-c3ccccc3)c2C1=O | 5800 (inactive)
8 | Cc1cccc(C)c1-n1nnnc1C1(C)CCC(=O)N1CCOc1ccccc1 (configuration not stated) | 6150 (inactive)
9 | CCC1(C)Cc2c(sc3[nH]c(=S)n(Cc4ccccc4)c(=O)c23)CO1 (configuration not stated) | 2880 (inactive)
10 | CCCCC(=O)N(C)c1c(CC)nc2c(OCc3ccc(S(C)(=O)=O)cc3)cccn12 | 4320 (inactive)
11 | CCC1OC(C2CC2)CC2=C1C(=O)OC(C)(C)O2 (configuration not stated) | 5440 (inactive)
12 | COc1ccc(C(C#N)N2N=C(C)CC2(C)C)cc1 (configuration not stated) | 4130 (inactive)
13 | CC(=O)Nc1ccc(S(=O)(=O)NC2(C(F)(F)F)C(=O)Nc3c2c(=O)[nH]c(=O)n3Cc2ccccc2)cc1 (configuration not stated) | 2630 (inactive)
14 | Cn1c(Nc2ccc(F)cc2)nc2cc(-c3ccsc3)sc2c1=O | 3640 (inactive)
15 | COc1ccccc1CNc1nc(Nc2ccccc2Cl)c2sccc2n1 | 3450 (inactive)
16 | CCCCC(=O)N(C)c1c(CC)nc2c(OCc3ccc(Cl)cc3Cl)cccn12 | 3970 (inactive)
17 | Cc1[nH]c2ccccc2c1C(=O)CSCC(=O)O | 23600 (active)
18 | COc1ccc(C2C(C#N)=C(N)Oc3n[nH]c(C)c32)cc1CN1CCN(c2ccc(F)cc2)CC1 (configuration not stated) | 24200 (active)
19 | CC1=C(C(=O)N2CCOCC2)CC(CC(=O)NCCCN(C)C)C(=O)N1Cc1ccc(C(C)(C)C)cc1 (configuration not stated) | 5880 (inactive)
20 | CCn1nc(C)c(NC(=O)/C=C/c2ccc(OC)c(COc3ccc(Br)cc3)c2)c1C | 24100 (active)
21 | O=C(CNC(=O)c1ccccc1)NCC(=O)OCC(=O)c1ccccc1 | 5170 (inactive)
22 | CCN(CC)C(=O)c1ccc(NC(=O)c2sccc2-c2ccccc2)cc1 | 4580 (inactive)
23 | CC(C)(C)Nc1c(N)c(=O)oc2ccccc12 | 17700 (active)
24 | Cc1ccccc1-c1csc(C(O)c2cccc(Cl)c2)n1 (configuration not stated) | 3550 (inactive)
25 | CCCc1[nH]nc2c1C(c1ccc(OC(=O)c3ccco3)cc1)C(C#N)=C(N)O2 (configuration not stated) | 17200 (active)

Row | Structure (SMILES) | fluorescence intensity
26 | CCOc1ccc(OCc2cccc(C(=O)N(CC)CC)c2)cc1 | 2210 (inactive)
27 | O=C(CCCn1c(SCC(=O)c2ccccc2)nc2ccccc2c1=O)NCC1CCCO1 (configuration not stated) | 23800 (active)
28 | CN1CCN(C(=O)c2ccc(-c3cc4nc(NCc5cccnc5)n(C)c(=O)c4s3)cc2)CC1 | 3940 (inactive)
29 | O=C(OCC(=O)N1CCCCCC1)c1ccc(Cl)nc1 | 3860 (inactive)
30 | Cc1ccc(S(=O)(=O)N2CCC(C)CC2)cc1C(=O)NCc1ccccn1 | 5690 (inactive)
31 | O=C(c1cc(C2CCCCN2S(=O)(=O)c2ccccc2)on1)N1CCOCC1 (configuration not stated) | 3020 (inactive)
32 | CC(=O)NC1=NC(=O)CS1 | 22000 (active)
33 | CC(C)(C)C(=O)NC(NC(=S)Nc1ccc(S(N)(=O)=O)cc1)C(Cl)(Cl)Cl (configuration not stated) | 1960 (inactive)
34 | COc1ccc(NC(C)=O)cc1NC(=O)CN1CCN(C2c3ccccc3-c3ccccc32)CC1 | 4260 (inactive)
35 | Cn1c(=O)c2c(nc(NCCNC(=O)c3ccco3)n2Cc2ccccc2F)n(C)c1=O | 5330 (inactive)
36 | CCOc1ccc(S(=O)(=O)Nc2nccs2)cc1 | 4450 (inactive)
37 | CNC[C@H]1OCc2cnnn2CCCC(=O)N([C@H](C)CO)C[C@@H]1C | 4160 (inactive)
38 | COCCNC(=O)C1CCCN(Cc2ccccc2Cl)CC1 (configuration not stated) | 3660 (inactive)
39 | Fc1ccc(-c2ccc(-c3nn4c(-c5ccco5)nnc4s3)o2)cc1 | 3990 (inactive)
40 | CCc1ccc(-c2nnn(Cc3nc4ccccc4s3)n2)cc1 | 22800 (active)
41 | O=C1C(C=NCC2CCCO2)=C(O)c2ccccc21 (configuration not stated) | 21000 (active)
42 | COc1ccc(C(C)=O)cc1COc1ccc(Cl)c(C)c1 | 5920 (inactive)
43 | CCN(CC)C(=O)CSc1nnc(-c2cnccn2)n1-c1ccc(C)cc1 | 23200 (active)
44 | CNC(=O)c1csc(-c2ccccc2)n1 | 22300 (active)
45 | CCOC(=O)C1(S(=O)(=O)c2ccc(Cl)cc2)CCN(Cc2ccccc2)CC1 | 22200 (active)
46 | CC(=O)Nc1cccc(-c2cc(NC(C)=O)c3ncc(-c4ccccc4)n3c2)c1 | 3750 (inactive)
47 | COc1ccc(/C=N/Nc2nc(-c3ccc(C)cc3)c(C#N)c(=O)[nH]2)cc1 | 3690 (inactive)
48 | CC1(C(=O)Nc2ccccc2Br)CCN1C(=O)CC1CC1 (configuration not stated) | 4640 (inactive)
49 | Cc1nc2c(-c3ccc(F)cc3)c(C)nn2c(C)c1CCC(=O)NCc1ccco1 | 5410 (inactive)
50 | CCOC(=O)N1C(=O)C[C@](Sc2ccc(C)cc2)(C(=O)OC)[C@H]1c1ccccc1 | 5390 (inactive)

Row | Structure (SMILES) | fluorescence intensity
51 | O=C(O)CCSc1nnc(-c2ccccc2)n1-c1ccccc1 | 22100 (active)
52 | CC1(C(=O)NS(=O)(=O)C2CC2)CCCN(C(=O)CSc2ccccc2)C1 (configuration not stated) | 3670 (inactive)
53 | COc1ccccc1C1CC(=O)n2c(nc(-c3ccccc3)c2-c2ccccc2)S1 (configuration not stated) | 1950 (inactive)
54 | OC(c1ccccc1)c1nc(-c2cnc3ccccc3c2)cs1 (configuration not stated) | 3830 (inactive)
55 | CCOC(=O)N1CCN(C(=O)C[C@@H]2C[C@@]3(C(=O)OC)CCCCC=C3N(CCC3=CCCCC3)C2=O)CC1 | 5780 (inactive)
56 | O=C(NCCN1CCOCC1)c1ccccc1N1C(=O)[C@@H]2Cc3c([nH]c4ccccc34)C(c3cccc(Cl)c3)N2C1=O (some centres not stated) | 5120 (inactive)
57 | COc1ccc(NC(=O)C2(C)Cc3c(-c4cccc(NC(C)=O)c4)ccnc3O2)cc1OC (configuration not stated) | 3020 (inactive)
58 | Cc1ccc(-n2c(SCC(=O)Nc3ccc4c(c3)OCO4)nnc2-c2ccccn2)cc1 | 9860 (inactive)
59 | CCCC(=O)N1CCC1(C)C(=O)NCc1ccc(C(C)C)cc1 (configuration not stated) | 3880 (inactive)
60 | CCc1nc2c(OCCOc3ccccc3)cccn2c1N(C)C(=O)c1ccc(OC)cc1 | 3960 (inactive)
61 | CCN(c1ccccc1)S(=O)(=O)c1ccc(N)cc1 | 5250 (inactive)
62 | COC(=O)c1ccc(CSc2nncn2N)cc1 | 4020 (inactive)
63 | Cc1ccc(NC(=O)CSc2nc(CSc3ccc(C)cc3)cc(=O)[nH]2)cc1 | 4220 (inactive)
64 | COc1ccc(CCNC2=CC(=O)CC(C)(C)C2)cc1 | 3550 (inactive)
65 | O=C(CN1CCN(S(=O)(=O)c2ccc(Cl)s2)CC1)N1CCCCC1 | 2870 (inactive)
66 | CCOC(=O)C1=C(CSc2nccn2C)NC(=O)NC1c1ccc(OC)cc1 (configuration not stated) | 24300 (active)
67 | O=C(COC(=O)c1ccc(Cl)nc1)NCc1cccs1 | 4330 (inactive)
68 | CC(=O)Nc1ccc(CNc2nc(NCCN(C)C)nc3cc(-c4ccccc4)sc23)cc1 | 3970 (inactive)
69 | CCCOc1ccc(-c2nc(N)n[nH]2)cc1 | 16700 (active)
70 | OC[C@@H]1CN(Cc2ccc(Cl)cc2)C[C@H](n2cnc3c(NCc4ccncc4)ncnc32)O1 | 3720 (inactive)
71 | COc1ccc(NC(=O)CSc2nc3ccccc3c(=O)n2C)cc1 | 3680 (inactive)
72 | CCNC(=O)NC(=O)C(C)OC(=O)c1cc(S(=O)(=O)N2CCCCCC2)ccc1OC (configuration not stated) | 3480 (inactive)
73 | COc1ccc(S(=O)(=O)N(C)C)cc1NC(=O)CSc1ncccn1 | 2020 (inactive)
74 | Cc1cc(OCC(=O)N2CCN(c3ncccn3)CC2)ccc1Cl | 4880 (inactive)
75 | Cc1nc(C(F)(F)F)ccc1C(=O)N1CCC1(C)C(=O)NS(=O)(=O)c1ccc(F)cc1F (configuration not stated) | 3750 (inactive)

Row | Structure (SMILES) | fluorescence intensity
76 | CC1(C(=O)NS(=O)(=O)Cc2cccc(Cl)c2)CCN1C(=O)Cc1ccccc1 (configuration not stated) | 3480 (inactive)
77 | O=C(c1ccc(F)cc1)N1CCC(C(=O)N2CCN(S(=O)(=O)c3ccccc3Br)CC2)CC1 | 6500 (inactive)
78 | CCOC(=O)c1nnn(-c2nonc2-n2cccc2)c1CN1CCOCC1 | 10800 (inactive)
79 | CCOC(=O)C1C(c2ccc(OC)c(OC)c2)c2c([nH][nH]c2=O)CC1(C)O (configuration not stated) | 4630 (inactive)
80 | Cc1ccc(C(=O)N2CCCC2)c(F)c1F | 24700 (active)
81 | COC(=O)Nc1ccc(S(=O)(=O)N2CCN(CCN3C(=O)C4C5C=CC(C5)C4C3=O)CC2)cc1 (configuration not stated) | 21300 (active)
82 | CN(CC(=O)Nc1c(Cl)cccc1Cl)C(=O)CNC(=O)C1CCCCC1 | 4800 (inactive)
83 | CCCC1=Nc2cc(C(=O)NCc3ccco3)ccc2Sc2ccccc21 | 7310 (inactive)
84 | Cn1c(=O)c2c(nc(N3CCCCCC3)n2CC(O)COc2ccc(Cl)cc2)n(C)c1=O (configuration not stated) | 21800 (active)
85 | COc1ccccc1C(=O)c1ccccc1C(=O)c1ccccc1 | 4030 (inactive)
86 | OCCNCCCCOc1ccccc1F | 23000 (active)
87 | COc1ccc(S(=O)(=O)N2CCCC2)c(C)c1C | 16000 (inactive)
88 | Cc1nc(N)[nH]c(=O)c1Oc1cccc(C(F)(F)F)c1 | 6010 (inactive)
89 | COCCNC(=O)c1ccc2nc(Cc3ccc(OC)c(OC)c3)oc2c1 | 4160 (inactive)
90 | CCOC(=O)C1CCN(C(=O)/C=C/c2cc(OC)c(OC)c(OC)c2)CC1 | 2640 (inactive)
91 | COC(=O)[C@]12CCCCC=C1N(Cc1ccccc1)C(=O)[C@H](CC(=O)NCc1ccc(C)o1)C2 | 5960 (inactive)
92 | O=S(=O)(NC1CC1)c1ccc(F)c(F)c1 | 5500 (inactive)
93 | Cn1c(=O)[nH]c(=O)c2c1nc(Br)n2CCCCSc1nc2ccccc2o1 | 24200 (active)
94 | O=C(NCc1cccnc1)c1ccccc1NC(=O)c1c(F)cccc1F | 5910 (inactive)
95 | CC1(C(=O)O)CCN1C(=O)/C=C/c1ccccc1 (configuration not stated) | 3910 (inactive)
96 | O=C(CCc1nc2sc3c(c2c(=O)[nH]1)CCCC3)NCC(=O)Nc1ccccc1Br | 3820 (inactive)
97 | Cc1ccc(S(=O)(=O)NC2CCCCCC2)cc1 | 3430 (inactive)
